This passage reports outcome and AC50 results from PubChem BioAssay (EPA / NIEHS).

Structures are written as SMILES. Results filed as inconclusive are left out. Active and inactive are the calls of the source. Rule for the calls, unless noted: active = hit-call score of the fitted dose curve at least 0.9, where 1 is the maximum; inconclusive = response in the unintended direction; inactive = score below 0.9.

What is called AC50 is the midpoint of the concentration-response curve, whichever way the signal moves.

A short description of assay [1]: Tanguay_ZF_120hpf_JAW_legacy: (Legacy) Oregon State University Tanguay Lab 120 Hour Post-fertilization zebrafish Assay for Jaw Malformation (AID 2283638). A digest of the protocol: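 Steps: dechorionate 4 hpf embryos (pronase); plate 1/well at 6 hpf; add test chemical, 0.64% DMSO final; seal, cover, hold at 28C statically to 120 hpf; score jaw defect presence/absence microscopically. Dead embryos not scored.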

Assay [2] in a line: Tanguay_ZF_120hpf_BRAI_legacy: (Legacy) Oregon State University Tanguay Lab 120 Hour Post-fertilization zebrafish Assay for Brain Malformation (AID 2283641). The method, boiled down: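 Wild-type 5D larvae, static waterborne exposure to 120 hpf, 28C, 0.64% v/v DMSO. Brightfield scoring of brain defects, binary; dead embryos excluded. Positive ctrl 5uM trimethyltin chloride.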

Assay [3] is described as follows: Tanguay_ZF_120hpf_CFIN_legacy: (Legacy) Oregon State University Tanguay Lab 120 Hour Post-fertilization zebrafish Assay for Caudal Fin Malformation (AID 2283649). The method, boiled down: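 Binary presence or absence of caudal fin malformation at 120 hpf, read by brightfield microscopy, with DMSO as baseline. Larvae came from 5D wild-type embryos exposed statically from 6 hpf at 28C after pronase dechorionation.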

Assay [4] can be described thus: Tanguay_ZF_120hpf_PIG_legacy: (Legacy) Oregon State University Tanguay Lab 120 Hour Post-fertilization zebrafish Assay for Pigmentation Malformation (AID 2283650). The method, boiled down:
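Pigment malformation recorded as a binary call at 120 hpf in zebrafish (Tropical 5D) exposed singly from 6 hpf after pronase dechorionation. Static, sealed, 28C exposure, 0.64% DMSO; mortality excludes scoring; positive-direction fit against DMSO.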

Assay [5] is described as follows: Tanguay_ZF_120hpf_CIRC_legacy: (Legacy) Oregon State University Tanguay Lab 120 Hour Post-fertilization zebrafish Assay for Circulatory Malformation (AID 2283651). The method, boiled down:
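Embryos are dechorionated at 4 hpf, plated one per well at 6 hpf, then held under static exposure at 28C until 120 hpf. Malformations are recorded as binary calls; mortality excludes other endpoints.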

The nature of assay [6]: Tanguay_ZF_120hpf_SWIM_legacy: (Legacy) Oregon State University Tanguay Lab 120 Hour Post-fertilization zebrafish Assay for Swim Bladder Malformation (AID 2283654).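 Note: swim bladder malformation in each larva scored yes or no under brightfield.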 A digest of the protocol: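 Scoring is binary for swim bladder defects at 120 hpf, by brightfield inspection of zebrafish larvae. Embryos were exposed singly from 6 hpf after pronase dechorionation, at 28C with 0.64% DMSO; mortality excluded scoring.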

Assay [7] is described as follows: Tanguay_ZF_120hpf_NC_legacy: (Legacy) Oregon State University Tanguay Lab 120 Hour Post-fertilization zebrafish Assay for Notochord and Tail Malformation (AID 2283656). A digest of the protocol:
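Binary scoring of notochord distortion by brightfield microscopy; embryos dying were not scored. Wild-type Tropical 5D embryos, chorion removed, exposed singly and statically from 6 to 120 hpf, 28C, sealed, 0.64% DMSO.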

Assay [8] in a line: Tanguay_ZF_120hpf_TR_legacy: (Legacy) Oregon State University Tanguay Lab 120 Hour Post-fertilization zebrafish Assay for Touch Response (AID 2283667). A digest of the protocol:
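Binary touch-response endpoint in larvae at 120 hpf after static waterborne exposure from embryo stage (28°C, 0.64% DMSO vehicle, 5 uM trimethyltin chloride as positive control); embryos dead at 24 or 120 hpf excluded; fitted as gain versus DMSO.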

Assay [9] is described as follows: Tanguay_ZF_120hpf_PFIN_legacy: (Legacy) Oregon State University Tanguay Lab 120 Hour Post-fertilization zebrafish Assay for Pectoral Fin Malformation (AID 2283648).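 Note: each larva judged yes or no for fin defect by brightfield with dead larvae skipped.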 A digest of the protocol:
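Pectoral fin malformation was recorded as a binary endpoint at 120 hpf in wild-type Tropical 5D larvae, which had been dechorionated and exposed statically from 6 hpf at 28C in 0.64% DMSO. Dead embryos were excluded.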

The nature of assay [10]: Tanguay_ZF_120hpf_OTIC_legacy: (Legacy) Oregon State University Tanguay Lab 120 Hour Post-fertilization zebrafish Assay for Otic Vesicle Malformation (AID 2283639). A digest of the protocol: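 Statically exposed wild-type 5D zebrafish embryos, kept sealed and dark at 28C through 120 hours post fertilization, were examined by brightfield microscopy for otic vesicle defects. Responses were recorded as present or absent and analysed relative to DMSO.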

Assay [11] is described as follows: Tanguay_ZF_120hpf_SOMI_legacy: (Legacy) Oregon State University Tanguay Lab 120 Hour Post-fertilization zebrafish Assay for Somite Malformation (AID 2283647). A digest of the protocol:
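Read-out: presence or absence of somite malformation in 120 hpf larvae, gain-of-signal relative to DMSO baseline. Embryos lacked chorion (pronase, 4 hpf) and were exposed statically from 6 hpf at 28C; dead larvae not scored.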

Read-out in assay [12]: solute carrier (SLC22A6), SLC22A6 (gene 9356)
Nature of the assay: LTEA_HepaRG_SLC22A6: Life Technologies and Expression Analysis (LTEA) Assay for solute carrier (SLC22A6) using HepaRG (AID 2283653; active = hit-call score of the fitted dose curve at least 0.9, where 1 is the maximum; inactive = score below 0.9). The note with it: mRNA level, 48 h; actives raise or lower the signal. A digest of the protocol: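 Read-out is SLC22A6 transcript level by qRT-PCR, normalised to three housekeeping genes and fitted for gain or loss relative to 0.5% DMSO vehicle. Human HepaRG cells received chemicals at up to 100 uM for 48 h.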

The nature of assay [13]: Tanguay_ZF_120hpf_TRUN_legacy: (Legacy) Oregon State University Tanguay Lab 120 Hour Post-fertilization zebrafish Assay for Truncated Body (AID 2283655). The method, boiled down: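 Truncated body is recorded as a binary endpoint at 120 hpf by brightfield imaging of wild-type 5D larvae. Exposure runs statically from 6 hpf at 28C with 0.64% DMSO; embryos dying earlier are not scored.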

Read-out in assay [14]: solute carrier (SLC10A1), SLC10A1 (gene 6554)
The assay can be described thus: LTEA_HepaRG_SLC10A1: Life Technologies and Expression Analysis (LTEA) Assay for solute carrier (SLC10A1) using HepaRG (AID 2283657; active = hit-call score of the fitted dose curve at least 0.9, where 1 is the maximum; inactive = score below 0.9). Conditions: mRNA level, 48 h; actives raise or lower the signal. The method, boiled down:
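SLC10A1 transcript measured by TaqMan qRT-PCR, housekeeping-normalised, after 48 h chemical treatment of human HepaRG cells. Eight concentrations (half-log, max 100 uM, 0.5% DMSO vehicle) in duplicate; fitted bidirectionally against DMSO baseline.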

Read-out in assay [15]: matrix metalloproteinase-1 (MMP1), MMP1 (gene 4312)
Nature of the assay: LTEA_HepaRG_MMP1: Life Technologies and Expression Analysis (LTEA) Assay for matrix metalloproteinase-1 (MMP1) using HepaRG (AID 2283658; active = hit-call score of the fitted dose curve at least 0.9, where 1 is the maximum; inactive = score below 0.9). The note with it: mRNA level, 48 h; actives raise or lower the signal. A digest of the protocol: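 HepaRG, ~100,000 cells/well, 48 h pre-culture; serum-free induction medium; test chemical 8 conc (max 100 uM, half-log), duplicate, 48 h; 0.5% DMSO; qRT-PCR MMP1, housekeeping-normalized; gain/loss fit vs DMSO.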

Assay [16] has as its system Thyroperoxidase (TPO), gene 54314. The assay can be described thus: CCTE_Simmons_AUR_rTPO: CCTE's Amplex UltraRed Assay for Thyroperoxidase (TPO) Inhibition, Simmons Lab (AID 2283662).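 Note: potency for loss of signal meaning inhibition of peroxidase activity.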 The method, boiled down:
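Rat thyroid microsomes (5 ug protein) were incubated with test compound (8 concentrations, 5 nM–87.5 uM final, 0.5% DMSO), 25 uM Amplex UltraRed and 300 uM H2O2 in 200 mM phosphate buffer for 30 min at 37C in the dark; fluorescence read at 544/590 nm.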

A short description of assay [17]: CCTE_Simmons_CellTiterGLO_HEK293T: Viability Assessment in CCTE's Assays for Thyroperoxidase (TPO) Inhibition, Simmons Lab (AID 2283665). A digest of the protocol: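 Cells were seeded overnight, then exposed to an eight-point series up to 87.5 uM final for 24 hours. CellTiter-Glo reagent was added and luminescence read after 20 min, giving ATP-based viability versus DMSO.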
(Cellular ATP, detected with luciferase, serves as a proxy for viable cell number.)

Read-out in assay [18]: Cytochrome P450 (CYP24A1_1), CYP24A1 (gene 1591)
The assay can be described thus: LTEA_HepaRG_CYP24A1_1: Life Technologies and Expression Analysis (LTEA) Assay for Cytochrome P450 (CYP24A1_1) using HepaRG (AID 2283671; active = hit-call score of the fitted dose curve at least 0.9, where 1 is the maximum; inactive = score below 0.9). Conditions: mRNA level, 48 h; actives raise or lower the signal. A digest of the protocol: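 Differentiated human HepaRG cells were exposed in duplicate for 48 h in serum-free induction medium to eight concentrations (top 100 uM, half-log steps, 0.5% DMSO). CYP24A1 mRNA was quantified by TaqMan qRT-PCR, normalized to ACTB, GAPDH and POLR2A, and fitted bidirectionally versus DMSO.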

`NC(=O)NN=Cc1ccc([N+](=O)[O-])o1`: the molecule was called inactive in assay [1], in assay [2], in assay [3], in assay [4], in assay [5] and in [6]. Moreover, the outcome in [7] and in [8] was inactive.

On to `O=C(O)c1ccc2c(c1)nc(C(=O)NC1CCN(C3CC3)CC1)n2Cc1cc(-c2ccc(Cl)s2)on1`, for which the outcome in [1], in assay [2], in assay [9], in assay [3], in assay [4] and in [5] was inactive. In addition, the call in assay [6] and in [8] was inactive.

Take `CCCCOC(=O)c1ccccc1`: the result in assay [1], in [10], in assay [3], in [4], in assay [6] and in assay [7] was inactive. Further, the result in assay [8] was inactive.

As for `c1ccc2cc3ccccc3cc2c1`, the molecule was called inactive in [1], in assay [10], in [11], in [9], in assay [3] and in assay [4]. In addition, the result in assay [12], in assay [6], in assay [13], in assay [15], in assay [17] and in assay [8] was inactive. Besides, the outcome in assay [18] was inactive. Besides, the values for the AC50 in [14] and in assay [16] were 10.4 µM (active) and 10.6 µM (active), respectively.

Turning to `COc1cc2c(c(OC)c1OC)-c1ccc(OC)c(=O)cc1[C@@H](NC(C)=O)CC2`, the result in assay [1], in assay [3], in assay [5], in [12], in assay [6] and in [15] was inactive. For the same molecule, the concentration at half-maximal activity (AC50) in assay [10] was 25 µM (active); in assay [11] it was 25.5 µM (active); in assay [4], 22.8 µM (active); in assay [14] it was 0.107 µM (active); in assay [8] it was 13.3 µM (active); in assay [18], 0.067 µM (active).

In the case of `CC(C)CCCCCCOC(=O)C1CCCCC1C(=O)OCCCCCCC(C)C` (stereo unspecified), the result in [1], in assay [2], in [9], in assay [3], in assay [4] and in assay [5] was inactive. The molecule was called inactive in [6] and in [8].

Consider `OC(CCl)CCl`, for which the outcome in assay [1], in assay [10], in [2], in assay [9], in [4] and in assay [5] was inactive. The molecule was called inactive in [6], in assay [7] and in assay [8].

Take `O=C1CN(N=Cc2ccc([N+](=O)[O-])o2)C(=O)N1`: the molecule was called inactive in assay [10], in assay [2], in [5], in [6] and in assay [8].

Take `NC(=O)N1c2ccccc2C=Cc2ccccc21`: the molecule was classed as inactive in assay [1], in assay [10], in [2], in assay [3], in assay [4] and in assay [5]. Also, the call in assay [6], in assay [7] and in assay [8] was inactive.
